This note sets out measurements from PubChem BioAssay (NCATS).

Assay [1] concerns the target Papain (Carica papaya) (UniProt P00784). Kind of assay: Primary qHTS assay for inhibitors of the protease papain (AID 1645873).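 Note: papain turnover of Z-FR-AMC read as the AMC fluorescence gain over 10 min; % is set by controls: 0 for no effect and ±100 for the full control effect.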 Background: In qHTS, concentration-response curves come from the screen itself.
In assay [2] the target is Metallo-beta-lactamase type 2 (Klebsiella pneumoniae) (UniProt C7C422). Kind of assay: qHTS to identify inhibitors of the New Delhi Metallo-beta-lactamase (NDM): assay validation screen against the NCATS LOPAC Collection (AID 1794843).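 Note: nitrocefin turnover by NDM-1 measured as 485 nm absorbance at plateau; % is set by controls: 0 for no effect and ±100 for the full control effect.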 The method in brief: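 NDM-1 at 2 nM final in 50 mM HEPES pH 7.0 with 1 uM ZnSO4 and 0.01% Tween20 was preincubated with library compounds in DMSO. Nitrocefin (50 uM stock) was then added, and absorbance at 485 nm was read at the kinetic plateau.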

Assay [3] in a line: Primary qHTS for inhibitors of nuclear receptor binding SET domain protein 2 (NSD2) in an isogenic RCH-ACV NSD2 p.E1099K mutant (9B) (AID 1645876). For activity change, negative = viability loss: % is set by controls: 0 for no effect and ±100 for the full control effect. Note: nearly all actives have a fitted effect of over 70% in size. Note: potency is the fitted concentration of half-maximal effect.
The nature of assay [4]: NCATS anti-infectives library activity on HEK293 viability as a counter-qHTS vs the C. elegans viability qHTS (AID 1745854).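 Note: HEK293 cells exposed to compounds for 24 hr before the viability read; % is set by controls: 0 for no effect and ±100 for the full control effect.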 The gist of the method: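 Compound titrations (final up to 41.7 uM) were incubated with HEK293 cells for 24 hr at 37C under 5% CO2. Viable cells were quantified with CellTiter-Glo after 10 min at ambient temperature.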
The nature of assay [5]: NCATS anti-infectives library activity on the primary C. elegans qHTS viability assay (AID 1745855; calls by dose curve). As to conditions: C. elegans worm area imaging, day 7; at 41.8 µM (top of the series). The method in brief:
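Titration-based screen in worms: eggs hatched overnight in M9, L1 larvae fed TOP10 capsules in S medium with compound, incubated 21 °C for 7 days; fluorescent objects gated by size and intensity at days 0, 3 and 7.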

Assay [6] in a line: Viability counterscreen for antagonist of constitutive androstane receptor (CAR) against the NCATS DSHEA and TCM libraries (AID 1794837).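 Note: compound exposure lasted 24 h before viability reading; 0% is about no effect.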 The gist of the method: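 Cells: HepG2 line carrying CYP2B6 reporter and hCAR, seeded and attached 5 h. Then pin-transferred test substances plus agonist CITCO at 48 uM final; 24 h incubation; fluorogenic viability reagent, 1 h.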
A general note: The purpose of a counterscreen is to sort out artefacts and off-target activity.

A short description of assay [7]: Viability counterscreen for agonist of constitutive androstane receptor (CAR) against the NCATS DSHEA and TCM libraries (AID 1794838).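 Note: HepG2 cells with CYP2B6 reporter and hCAR plus 0.75 µM PK11195 antagonist; 0% is about no effect.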 The method in brief:
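Cell health was measured as CellTiter-Fluor signal in HepG2-CYP2B6-hCAR cells treated for 24 h with substances alongside the hCAR antagonist PK11195 (0.75 uM final).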

Assay [8] has as its target Nuclear receptor subfamily 1 group I member 3 (Homo sapiens) (UniProt Q14994). Kind of assay: Primary qHTS for agonist of constitutive androstane receptor (CAR) against the NCATS DSHEA and TCM libraries (AID 1794839).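 Note: HepG2 cells expressing human CAR with a CYP2B6 reporter plus PK11195 antagonist; luciferase reporter luminescence read with ONE-Glo; 0% is about no effect.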 The method in brief: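 qHTS, agonist mode: HepG2-CYP2B6-hCAR, 2,500 cells/well, 5 h attach; cpds + PK11195 0.75 µM final; 24 h, 37 °C, 5% CO2. Readouts: CellTiter-Fluor (405/540 nm), then ONE-Glo luminescence.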

Assay [9] can be described thus: HepG2 viability counterscreen (readout 2: ATP content) against the NCATS DSHEA and TCM libraries (AID 1794840). Note: 0% is about no effect. The method in brief: (§1)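 Same wells read twice: first fluorescence from cleaved GF-AFC substrate (25 uM final, 30 min, 37C) for live-cell protease, then CellTiter-Glo luminescence after 30 min at room temperature for ATP. HepG2 cells were exposed ~24 h to substances.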

Assay [10] in a line: HepG2 viability counterscreen (readout 1: protease activity) against the NCATS DSHEA and TCM libraries (AID 1794841).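 Note: cells exposed to compounds for about 24 h before the protease read; 0% is about no effect.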 The method in brief:
as §1

Assay [11] can be described thus: Primary qHTS for inhibitors of nuclear receptor binding SET domain protein 2 (NSD2) in an RCH-ACV wild type WT cells (2C) (AID 1645877). Note: nearly all actives have a fitted effect of over 70% in size. Note: potency is the fitted concentration of half-maximal effect.
In assay [12] the target is N-terminal Xaa-Pro-Lys N-methyltransferase 1 (Homo sapiens) (UniProt Q9BV86). Kind of assay: Confirmatory qHTS for Inhibitors of N-terminal methyltransferase 1 (NTMT1): MTaseGlo Assay (AID 1645874).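 For activity change, negative = inhibition: luminescence from SAH made as NTMT1 methylates SPKRIA peptide using SAM; 0% = DMSO control and -100% = no-enzyme control.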 Note: nearly all actives have a fitted effect of over 65% in size. Note: potency is the fitted concentration of half-maximal effect. The method in brief: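 SPKRIA peptide at 1 uM was methylated by 125 nM NTMT1 using 100 uM SAM over 30 min at room temperature, following a 15 min compound preincubation. Product SAH was detected luminescently.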

Assay [13] has as its target Catechol O-methyltransferase (Homo sapiens) (UniProt P21964). Kind of assay: Confirmatory Screen for Target Class Profiling of Small Molecule Inhibitors of Methyltransferases (AID 1745852; calls by dose curve). As to conditions: MTase-Glo luminescence, SAH detection, recombinant enzyme; measured here: COMT max response; stronger effect = lower value.
Assay [14] addresses Guanidinoacetate N-methyltransferase (Homo sapiens) (UniProt Q14353). The assay is described as above. The note with it: MTase-Glo luminescence, SAH detection, recombinant enzyme; at 57.3 µM (top of the series).
In assay [15] the target is Nicotinamide N-methyltransferase (Homo sapiens) (UniProt P40261). The description is as above. As to conditions: MTase-Glo luminescence, SAH detection, recombinant enzyme; measured here: NNMT max response; stronger effect = lower value.
The target in assay [16] is Phenylethanolamine N-methyltransferase (Homo sapiens) (UniProt P11086). Described as above. As to conditions: MTase-Glo luminescence, SAH detection, recombinant enzyme; measured here: PNMT max response; stronger effect = lower value.

Structures are written as SMILES. “And” between values parts separate entries of the source, which are not always exact repeats. Identical values can stand only once. Inconclusive results are not listed. The source holds several records for some structures; these can differ, active in one and inactive in another. The source made the active and inactive calls. Unless noted, calls come from the whole dose curve; as a rule, active = well fitted curve in the direction sought with a large enough effect; inconclusive = small, poorly fitted or top-dose-only effect, or another doubt; inactive = no such curve, though single readings can be large; an effect the other way counts as inactive or inconclusive.

Sequence of N-terminal Xaa-Pro-Lys N-methyltransferase 1 (Homo sapiens) (Q9BV86 whole entry, looked up): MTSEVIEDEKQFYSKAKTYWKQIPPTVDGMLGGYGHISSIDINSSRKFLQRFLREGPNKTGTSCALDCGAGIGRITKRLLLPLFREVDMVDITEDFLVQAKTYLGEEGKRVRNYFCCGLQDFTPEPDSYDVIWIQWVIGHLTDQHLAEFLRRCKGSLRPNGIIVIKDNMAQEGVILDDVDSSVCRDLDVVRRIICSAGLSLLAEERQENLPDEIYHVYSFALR
Sequence of Metallo-beta-lactamase type 2 (Klebsiella pneumoniae) (C7C422 whole entry, looked up): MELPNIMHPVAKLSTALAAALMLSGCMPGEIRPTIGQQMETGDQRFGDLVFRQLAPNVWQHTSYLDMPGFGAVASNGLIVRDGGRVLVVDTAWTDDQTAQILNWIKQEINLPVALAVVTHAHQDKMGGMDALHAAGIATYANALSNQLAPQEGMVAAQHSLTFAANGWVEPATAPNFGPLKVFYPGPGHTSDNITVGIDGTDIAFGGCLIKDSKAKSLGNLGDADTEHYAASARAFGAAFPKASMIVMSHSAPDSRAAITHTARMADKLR
Sequence of Papain (Carica papaya) (P00784 whole entry, looked up): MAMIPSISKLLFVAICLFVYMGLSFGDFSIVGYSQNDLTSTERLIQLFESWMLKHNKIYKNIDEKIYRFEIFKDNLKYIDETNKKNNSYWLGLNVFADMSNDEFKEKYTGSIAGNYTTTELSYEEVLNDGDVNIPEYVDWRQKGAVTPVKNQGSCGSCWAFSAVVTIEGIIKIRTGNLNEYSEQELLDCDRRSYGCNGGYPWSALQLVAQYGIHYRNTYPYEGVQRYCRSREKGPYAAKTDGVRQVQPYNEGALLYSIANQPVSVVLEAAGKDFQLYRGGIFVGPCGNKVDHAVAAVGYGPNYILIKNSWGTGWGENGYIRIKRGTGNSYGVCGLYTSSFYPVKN
Sequence of Nuclear receptor subfamily 1 group I member 3 (Homo sapiens) (Q14994 whole entry, looked up): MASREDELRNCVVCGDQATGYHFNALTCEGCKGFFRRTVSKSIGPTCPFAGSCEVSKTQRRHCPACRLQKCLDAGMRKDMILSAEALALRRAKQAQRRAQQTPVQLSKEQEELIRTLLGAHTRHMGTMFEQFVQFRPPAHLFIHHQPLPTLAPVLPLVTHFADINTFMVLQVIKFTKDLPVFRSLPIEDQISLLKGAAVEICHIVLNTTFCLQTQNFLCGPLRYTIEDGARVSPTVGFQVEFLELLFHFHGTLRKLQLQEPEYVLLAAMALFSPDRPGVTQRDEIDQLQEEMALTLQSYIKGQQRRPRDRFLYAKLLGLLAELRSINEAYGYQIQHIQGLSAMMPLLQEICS
Sequence of Nicotinamide N-methyltransferase (Homo sapiens) (P40261 whole entry, looked up): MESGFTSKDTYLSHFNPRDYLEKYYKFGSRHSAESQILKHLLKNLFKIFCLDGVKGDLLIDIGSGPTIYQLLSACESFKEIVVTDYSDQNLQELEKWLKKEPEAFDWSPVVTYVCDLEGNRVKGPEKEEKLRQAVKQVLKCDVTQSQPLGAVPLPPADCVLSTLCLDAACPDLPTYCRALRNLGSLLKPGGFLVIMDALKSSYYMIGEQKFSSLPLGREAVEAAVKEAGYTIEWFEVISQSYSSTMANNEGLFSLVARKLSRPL
Sequence of Catechol O-methyltransferase (Homo sapiens) (P21964 whole entry, looked up): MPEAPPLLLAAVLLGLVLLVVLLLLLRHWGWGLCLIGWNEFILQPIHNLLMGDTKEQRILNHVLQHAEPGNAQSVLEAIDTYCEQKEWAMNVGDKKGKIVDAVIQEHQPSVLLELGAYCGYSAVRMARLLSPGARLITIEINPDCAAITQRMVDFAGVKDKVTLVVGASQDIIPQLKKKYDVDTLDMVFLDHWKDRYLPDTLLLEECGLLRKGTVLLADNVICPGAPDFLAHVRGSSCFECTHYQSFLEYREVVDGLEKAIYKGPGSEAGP
Sequence of Phenylethanolamine N-methyltransferase (Homo sapiens) (P11086 whole entry, looked up): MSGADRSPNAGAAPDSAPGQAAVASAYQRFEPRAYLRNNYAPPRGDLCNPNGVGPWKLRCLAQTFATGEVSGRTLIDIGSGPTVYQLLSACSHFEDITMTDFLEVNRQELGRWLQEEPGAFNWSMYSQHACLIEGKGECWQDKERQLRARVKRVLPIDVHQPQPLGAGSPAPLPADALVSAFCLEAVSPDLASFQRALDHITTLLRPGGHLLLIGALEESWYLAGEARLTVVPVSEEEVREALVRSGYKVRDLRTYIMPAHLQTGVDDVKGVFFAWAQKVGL

In the case of `Nc1ncnc2n[nH]c(Nc3ccc(F)cc3)c12`, the outcome in [1] and in assay [2] was “inactive” in each case.
Turning to `CCCCN(CCN(CCCC)C(=O)N1CCOCC1)C(=O)N1CCOCC1`, the Potency result in assay [3] was “inactive”.
For `Cc1nn(-c2ccccc2)c(C)c1/C=N/N1CCN(Cc2ccccc2)CC1`, the outcome in assay [1] and in assay [2] was “inactive” in each case.
For `CCCCC(CC)COC(=O)c1ccccc1C(=O)O` (configuration not stated), the Potency entry in [3] is “inactive”.
In the case of `CCN(CC)CCNC(=O)c1ccc(NS(C)(=O)=O)cc1`, the outcome in [1] and in assay [2] was “inactive” throughout.
Take `CC(=O)Nc1ccn(C2COC(COC(=O)c3ccccc3)O2)c(=O)n1` (configuration not stated): the Potency in [3] is 10.6 µM (active).
For `Clc1ccc2c(c1)N=C(N1CCNCC1)c1ccccc1N2`, the outcome in assay [1], in assay [5] and in [2] was “inactive” in each case. Further, the Potency result in [4] was “inactive”.
For the compound `C[N+](C)(C)CCO`, the outcome in assay [1], in [6], in assay [7], in assay [8], in assay [9] and in assay [10] was “inactive” in each case. Further, in assay [2], the outcome was “inactive”.
In the case of `O=[N+]([O-])c1ccc(-c2nc(-c3ccc(F)cc3)c(-c3ccncc3)[nH]2)cc1`, the outcome in [1] and in assay [2] was “inactive” each time. Further, the Potency entry is “inactive and 18.4 µM (active)” in assay [3]; “inactive and 23.1 µM (active)” in assay [11].
In the case of `CN1CCCN=C1/C=C/c1cccs1`, the Potency result in [12] and in assay [3] was “inactive” in each case.
As for `CC(CCc1ccc2c(c1)OCO2)NN` (configuration not stated), the Potency entry in [3] was “inactive”.
As to `O=C(NO)c1ccccc1`, the Potency in assay [3] was 36.6 µM (active).
On the same count and under the same terms, the result for `CC(C(=O)O)c1ccc(/C=C2\CCCCC2=O)cc1` (configuration not stated) reads “inactive”; that for `CC(C)C(=O)Nc1cccc(C(F)(F)F)c1`, “inactive”.
Turning to `NC(N)=NCCCCN=C(N)N`, the outcome in [1] and in assay [2] was “inactive” throughout.
For `COC(=O)C1=CO[C@@H](O)[C@@H]2C(CO)=CC[C@H]12`, the outcome in assay [1] and in [2] was “inactive” in each case.
As for `CC(=O)OCC(=O)[C@@]1(O)CCC2C3CCC4=CC(=O)CC[C@]4(C)C3[C@@H](O)C[C@@]21C` (some centres not stated), the Potency result in assay [3] was “inactive”.
As to `Cn1cnc2c(NCc3ccccc3)nc(NCCO)nc21`, the outcome in assay [1] and in [2] was “inactive” in each case. Moreover, the Potency entry in [11] was “inactive”.
As to `CN=C(N)NC(=O)Nc1c(C)cccc1C`, in assay [3], the Potency entry was “inactive”.
`COc1ccccc1N1CCN(CCN2C(=O)CC3(CCCC3)CC2=O)CC1`: the outcome in assay [1] and in assay [2] was “inactive” in each case. Also, the Potency entry in [3] and in assay [11] was “inactive” throughout.
In the case of `O=C1OC2(c3ccccc31)c1cc(I)c(O)c(I)c1Oc1c2cc(I)c(O)c1I`, the Potency in assay [12] was 1.9 µM (active).
Take `C[C@@H](C1=C(CCN(C)C)Cc2ccccc21)c1ccccn1`: in assay [3], the Potency result was “inactive”.
On the same count and under the same terms, the result for `CCOC(=O)NNc1ccc(N(CC)CC(C)O)nn1` (configuration not stated) reads “inactive”; that for `Cc1c(C)c2c(c(C)c1OC(=O)CCC(=O)OCCO)CC[C@@](C)(CCC[C@H](C)CCC[C@H](C)CCCC(C)C)O2`, 21.1 µM (active).
Consider `O=C1Nc2ccccc2C1(c1ccc(O)cc1)c1ccc(O)cc1`, for which, in assay [3], the Potency is 21.1 µM (active).
With `Brc1ccc([C@H]2CN3CCSC3=N2)cc1`, the outcome in assay [1] was “inactive”. Besides, the Potency entry in assay [3] and in assay [11] was “inactive” throughout.
For the compound `Oc1ccccc1-c1nnco1`, the Potency entry in [3] is “inactive”.
`O=C1NC(c2cccc([N+](=O)[O-])c2)=CCN1c1ccccc1O`: the outcome in assay [1] and in [2] was “inactive” in each case. In addition, the Potency result in assay [3] and in [11] was “inactive” in each case.
For the compound `O=[N+]([O-])c1nccn1CO[C@@H](CO)[C@H](O)CO`, the Potency result in assay [3] is “inactive”.
For `N[C@@H](Cn1ccc(=O)c(O)c1)C(=O)O`, the outcome in [1] and in assay [2] was “inactive” throughout. For the same compound, the activity change, negative = viability loss in assay [3] is -1.02% [at 4.96 µM] (inactive). The activity change, negative = cell killing in [11] was -0.615% [at 4.96 µM] (inactive).
For `CC(C)CCCC(C)NCCC(C)C` (configuration not stated), the Potency entry in assay [3] was “inactive”.
With `Nc1cc(C(F)(F)F)ccc1S`, in assay [12], the Potency result is “inactive”. Moreover, the Potency in assay [3] is 9.44 µM (active); in assay [11], 15 µM (active).
In the case of `CCC1(c2cnc[nH]2)Cc2ccccc2C1`, in assay [3], the Potency entry was “inactive”.
Turning to `COc1cccc2c1[C@@H]1CN(CCCCn3c(=O)[nH]c4c(sc5ncc(-c6ccccc6)nc54)c3=O)C[C@@H]1CO2`, the outcome in [1] and in assay [2] was “inactive” throughout.
Take `O=C1NC(=O)/C(=C/c2ccc3c(c2)OC(F)(F)O3)S1`: the outcome in assay [1] and in assay [2] was “inactive” throughout.
`CC(=O)[C@H]1CC[C@H]2[C@@H]3C=CC4=CC(=O)CC[C@@]4(C)[C@@H]3CC[C@]12C`: the Potency in assay [3] was 13.3 µM (active) and inactive.
In the case of `CN(C)c1cc2c(Nc3ccc4c(cnn4Cc4ccccc4)c3)ncnc2cn1`, the outcome in assay [1] and in assay [2] was “inactive” in each case. For the same compound, the Potency in assay [3] is 23 µM (active). For the same compound, the activity in [13] was 5.63%; in [15], -16.7%; in assay [16] it was -3.6%. In addition, in [14], the activity change, negative = inhibition worked out at 6.38%.
In the case of `O=C(Nc1ccc(Cl)cc1)Nc1ccc(Cl)c(Cl)c1`, the Potency in assay [3] and in assay [11] was 6.68 µM (active) in each case.
Consider `O=C1Cc2cc(Cl)ccc2N1`, for which the Potency result in assay [3] and in assay [11] was “inactive” in each case.
As for `CC(=O)OC[C@H]1O[C@@H](OC(C)=O)[C@H](OC(C)=O)[C@@H]1OC(C)=O`, the Potency result in assay [3] and in assay [11] was “inactive” in each case.
With `CCCCC(O)/C=C(C)/C=C/C=C/C(=O)N1CCCC1=O` (configuration not stated), the Potency entry in assay [3] and in [11] was “inactive” each time.
As for `CCN(CC)CC(=O)Oc1ccc(NC(C)=O)cc1`, the Potency result in assay [3] and in assay [11] was “inactive” in each case.
As to `CN1Cc2cc(C(=O)N3CCC(C4CCNCC4)CC3)ccc2NC(CC(=O)O)C1=O` (configuration not stated), the Potency entry in [3] and in [11] was “inactive” in each case.
With `CCCCCN(CCCOC)C(=O)C(CCC(=O)O)NC(=O)c1ccc(Cl)c(Cl)c1` (configuration not stated), the Potency result in assay [3] and in assay [11] was “inactive” throughout.
